This is an account of results in the supplement of paper PMC6805474.

The subject of this assay is Schistosoma mansoni schistosomula (LE). As to the kind of experiment: XTT viability relative to DMSO control; higher = more viable (less active). The conditions noted are these: 72 h; 10 µM. The protocol: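 XTT/PMS was then added for a further 24 h (72 h total) and A450 was read. % viability = (sample - heat-killed control)/(DMSO control - heat-killed control) x 100, from duplicate wells in two independent experiments.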
Take `Cc1nn(C)c(C)c1NS(=O)(=O)c1c(Cl)cc(-c2ccnc(N3CCNCC3)c2)cc1Cl`: the XTT viability worked out at 121%.
`Cc1cccc(C(=O)Nc2ccnc(N(C)C3CCN(CC(C)C)CC3)c2)c1`: the XTT viability was determined as 125%.
The figure for `O=C1O[C@@H](COc2ccon2)CN1c1cc(F)c(C2=CCN(Cc3ccccc3)CC2)c(F)c1` is 72.9%.
The figure for `CO/C=C(/C(=O)OC)c1ccccc1Oc1cc(Oc2ccccc2C#N)ncn1` is 79.5%.
The same measure for `CC1(C)OB(O)c2ccc(C3=NOC(c4cc(Cl)c(F)c(Cl)c4)(C(F)(F)F)C3)cc21` (centres undefined): 33.5%.
For the compound `CC(C)(C)C(O)C(Oc1ccc(-c2ccccc2)cc1)n1cncn1` (centres undefined), the XTT viability was determined as 106%.
The figure for `CO/N=C(\C(=O)OC)c1ccccc1CO/N=C(\C)c1cccc(C(F)(F)F)c1` is 109%.
Turning to `Nc1c2c(nc3sc4c(c13)CCCC4)CCCC2`, the XTT viability was 89.4%.
Take `CO[C@@H]1CN(c2ccc(C#CC3(O)CN4CCC3CC4)c(Cc3ccccc3)n2)C[C@H]1O` (some centres undefined): the XTT viability was 90.7%.
The same measure for `CC1COC(Cn2cncn2)(c2ccc(Oc3ccc(Cl)cc3)cc2Cl)O1` (centres undefined): 47.3%; for `Cc1cc(C2=NOC(c3cc(Cl)c(F)c(Cl)c3)(C(F)(F)F)C2)ccc1C(=O)NCc1ccc2c(c1)C(C)(C)OB2O` (centres undefined): 23.2%; for `Cc1nn(Cc2ccccc2)c(Cl)c1C(=O)NC1CCCCCC1`: 87.9%.
The same measure for `CCc1nn(C)c(C(=O)NCc2ccc(Oc3ccc(C)cc3)cc2)c1Cl`: 72.8%.
The same measure for `O=C1O[C@@H](CO)CN1c1cc(F)c(C2=CCN(Cc3ccccc3)CC2)c(F)c1`: 127%.
